JMJD2A Tudor inh: JMJD2A Tudor domain (human) inhibition; AlphaScreen JMJD2A-Tudor / H3K4me3 peptide binding; Potency, µM (highest dose often 114 µM), hits mostly inhibitors; AID 504339; 390,000 tested, 4.4% active; O75164; also: nearly all actives have a fitted effect of over 50% in size
HP1b chromo inh: HP1-beta chromodomain-methylated histone interaction inhibition; P83916; AlphaScreen HP1-beta / biotin-H3K9me3 peptide binding; Potency, µM (titrated, usually from 114 µM), hits mostly inhibitors; 390,000 tested, 0.56% active; AID 540317; also: nearly all actives have a fitted effect of over 70% in size
Target sequence (P83916 whole entry, looked up): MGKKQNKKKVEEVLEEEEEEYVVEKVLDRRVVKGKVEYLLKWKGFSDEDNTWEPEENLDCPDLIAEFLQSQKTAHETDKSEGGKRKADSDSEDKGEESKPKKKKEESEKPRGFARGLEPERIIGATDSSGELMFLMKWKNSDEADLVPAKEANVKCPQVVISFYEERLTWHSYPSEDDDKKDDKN
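AlphaScreen: HP1-beta (50 nM) preformed 30 min with biotin-H3(1-18)K9me3 peptide (50 nM) in PBS pH 7.4, 0.01% Tween-20. Compound added for 30 min at RT, then streptavidin donor/nickel chelate acceptor beads (10 ug/mL) for 30 min.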
GLS inhibitor: blocks human kidney-isoform glutaminase activity; AID 624170; 410,000 tested, 0.21% active; Potency, µM (doses to about 45.5 µM), actives largely listed as inhibitors; GLS enzymatic activity, qHTS titration
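Compounds were pin-transferred onto hKGA, after which L-glutamine (1 mM solution) and a detection mix of glutamate oxidase, HRP and Amplex Red were added. Initial and 30 min RT fluorescence reads were collected.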
BAZ2B block: blocks human BAZ2B; Q9UIF8; AlphaScreen BAZ2B-H3K14Ac peptide displacement; Potency, µM (doses to about 114 µM), most hits filed as inhibitors; 360,000 tested, 4.4% active; AID 504333; also: nearly all actives have a fitted effect of over 60% in size
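In this displacement format the biotinylated H3(5-23) peptide acetylated at Lys14 serves as ligand at 50 nM, with BAZ2B at 50 nM in PBS pH 7.4 containing 0.01% Tween-20. Donor and acceptor beads are 10 ug/mL final.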
G9a inh: blocks human histone lysine methyltransferase G9a. Q96KQ7. G9a H3K9 monomethylation, AlphaScreen, 2 h. Potency, µM (doses to about 102 µM), actives largely listed as inhibitors. 350,000 tested, 8.8% active; also: nearly all actives have a fitted effect of over 75% in size
Target sequence (Q96KQ7 913-1193 limits assumed): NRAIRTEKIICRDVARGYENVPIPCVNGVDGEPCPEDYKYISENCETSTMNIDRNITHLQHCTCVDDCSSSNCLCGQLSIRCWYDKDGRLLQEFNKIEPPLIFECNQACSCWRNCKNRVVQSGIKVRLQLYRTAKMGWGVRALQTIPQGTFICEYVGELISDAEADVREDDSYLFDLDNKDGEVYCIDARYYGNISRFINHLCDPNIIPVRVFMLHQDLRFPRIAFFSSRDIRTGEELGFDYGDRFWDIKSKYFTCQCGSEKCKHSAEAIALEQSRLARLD
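Signal arises when biotinylated H3K9 peptide, once monomethylated, bridges streptavidin donor and antibody-captured acceptor beads. Enzyme at 20 nM was preincubated 15 min with test compounds; peptide 500 nM and SAM 20 uM then reacted for 2 h.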
L3MBTL1 block: L3MBTL1 (human) inhibition | AlphaScreen L3MBTL1–H3K9me1 peptide binding | 230,000 tested, 0.66% active | Q9Y468 | AID 485360 | Potency, µM (doses to about 57.1 µM), most hits filed as inhibitors; also: nearly all actives have a fitted effect of over 60% in size
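Read-out is AlphaScreen signal from streptavidin donor and nickel chelate acceptor beads (10 ug/mL final each) bridging L3MBTL1 (50 nM) and biotinylated K9-monomethylated H3(1-15) peptide (75 nM), after 30 min compound exposure at room temperature.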
A number is an active result; 0 = inactive; ? = inconclusive; - = no result given; [ ] = another dose, or the depositor's remark. Rows were chosen to be rich in hits. Some 10% of all compounds tested hit in one or more screens of this group. Calls follow the shape of the dose curve; as a rule, active = well fitted curve in the direction sought with a large enough effect; inconclusive = small, poorly fitted or top-dose-only effect, or another doubt; inactive = no such curve, though single readings can be large; an effect the other way counts as inactive or inconclusive.

SMILES	JMJD2A Tudor inh	HP1b chromo inh	GLS inhibitor	BAZ2B block	G9a inh	L3MBTL1 block
Cc1cccnc1Nc1nc(-c2ccc(O)cc2O)cs1	14µM	0	0	?	6.3µM	0
Cc1ccc(C)c(N2N=C(C(=O)O)CCC2=O)c1	0	?	0	0	0	0
COc1ccc(N2CCN(C(=O)CSc3ccccc3)CC2)cc1	0	0	0	79.4µM	?	-
Cc1ccccc1Cn1nnc2c1C(=O)c1ccccc1C2=O	0	0	0	-	-	-
CCOc1ccc(CCNC(=O)CCc2cn(Cc3ccc(C)cc3)c3ccccc23)cc1	0	0	0	?	0	-
COC(=O)c1ccc(=O)c2nc3/c(=C/O)c(O)cc(=O)c3[nH]c12	0.63µM	0	5µM	0.71µM	0.79µM	-
O=C(CN1C(=O)C(c2ccc(F)cc2)=NC12CCCCCC2)Nc1ccccc1Cl	0	0	0	0	0	-
[O-]/C(=C(\C(=S)Nc1ccccc1F)[n+]1ccccc1)c1ccc(-c2ccccc2)cc1	0	0	0	0	31.6µM	0
COc1ccc(Cn2ccnc2)cc1Br	?	0	0	50.1µM	?	-
CC(C)(C)OC(=O)N1CCC(c2c(C(=O)NCc3cccc(Cl)c3)cnn2-c2ccc(F)cc2)CC1	0	0	0	0	0	-
C=CCN1C(=O)CSc2ccc(C(=O)NCc3ccco3)cc21	0	0	0	0	40µM	0
CSc1oc(-c2ccco2)nc1S(=O)(=O)c1ccc(C)cc1	0	0	0	0	28µM	-
CNC(=O)C(Sc1nc(C)nc2c1oc1ccccc12)C(C)=O (stereo unspecified)	0	0	0	0	17.8µM	-
Cc1ccnc(NC(c2cccc(O)c2)c2ccc3ccc(C)nc3c2O)c1 (stereo unspecified)	?	0	0	?	11µM	-
COc1cc(SC)ccc1C(=O)N1CCn2c3c(c4cc(C)ccc42)CCCC31 (stereo unspecified)	0	0	0	0	0	-
CC(=O)Nc1ccc(NC(=O)COc2ccc(-c3ccc(C#N)cc3)cc2)cc1	0	0	0	0	0[0.501 µM]	0
Cc1cc(SCC(=O)c2ccc(O)c(O)c2)n2nc(C)c(-c3ccccc3)c2n1	0[11.4 µM]	0	0	?	11.2µM	0
O=C1OC/C(=C(/O)c2ccc(Cl)cc2)C1=O	0	0	0	0	40µM	0
S=C1NNC2(CC3CC2C2CCCC32)NN1 (stereo unspecified)	?	0	0	0	1.8µM	0
Nc1ccc2c(c1)Cc1cc(Cl)c(Cl)cc1-2	0	0	0	-	-	-
CC(C)(C)n1nnnc1C(c1cccc(C#N)c1)N1CCCCCC1 (stereo unspecified)	0	0	0	0	70.8µM	0
COc1ccc(-n2nc3c(N4CCCC(C(=O)NCCc5ccc(C)cc5)C4)nnc(C)c3c2C)cc1 (stereo unspecified)	?	0	0	?	?	-
COc1ccc(OC)c(C2(O)CSC(=Nc3cccnc3)N2Cc2ccco2)c1 (stereo unspecified)	0	0	0	63µM	0	0[11.4 µM]
O=C1CCc2cc(S(=O)(=O)Nc3ccncc3)ccc2N1	0	-	-	-	-	-
CCc1nn2c(=O)cc(COC(=O)c3cccc(NC(=O)c4cccs4)c3)nc2s1	0	0	0	0	0	-
SMILES	JMJD2A Tudor inh	HP1b chromo inh	GLS inhibitor	BAZ2B block	G9a inh	L3MBTL1 block
CCn1c(CCNC(=O)c2cccs2)nnc1SCC(=O)c1ccc(OC)cc1	28µM	?	0	-	-	-
Cc1cccnc1N(C(=O)Nc1ccccc1)C1=NCC(C)(C)S1	0	0	0	0	56µM	0
O=C(CC(NCc1ccccn1)C(=O)O)Nc1ccccc1Cl (stereo unspecified)	20µM	0	0	2.82µM	0	20µM
CC1Cc2cc(/C(O)=C3/C(=O)C(=O)N(Cc4ccncc4)C3c3ccc(N(C)C)cc3)ccc2O1 (stereo unspecified)	?	0	0	?	22µM	-
O=C(CN1CCN(S(=O)(=O)c2ccc(C(F)(F)F)cc2)CC1)N1CCNC1=O	0	0	0	0	0[12.7 µM]	0
CC1=Nn2c(nnc2-c2ccccn2)SC1	22µM	0	0	50µM	0[12.7 µM]	0
CCOc1ccc(CCNC(=O)c2cc(=O)[nH]c3ccc(S(=O)(=O)N4CCCCC4)cc23)cc1OCC	0	0	0	0	0	-
CC(=O)N1CCc2c(sc(NC(=O)C3CCCN3S(=O)(=O)c3cccs3)c2C(N)=O)C1 (stereo unspecified)	0	0	0	0	?	0
O=C(NCSc1ccnc(SCNC(=O)c2ccccc2)n1)c1ccccc1	0	0	0	0	4µM	0
CCOC(=O)c1c(C)[nH]c(C)c1S(=O)(=O)N1CCC(C(=O)N2CCN(c3ccc(F)cc3)CC2)CC1	0	0	0	?	0	-
Cc1ccccc1N1C(=O)CC(N(O)c2ccccc2)C1=O (stereo unspecified)	0	0	0	0	?	0
COc1ccc(CCNC(=O)Cn2ncc3c(C)n(Cc4ccccc4F)c(C)c3c2=O)cc1OC	0	0	0	0	0	-
CCOc1ccc(CCNC(=O)CCS(=O)(=O)c2ccc(Br)cc2)cc1OCC	0	0	0	0	0	-
CC1(C)SC(=S)N(NC(=O)Nc2ccccc2)C1N(O)C(=O)Nc1cccc2ccccc12 (stereo unspecified)	?	0	0	?	11µM	0
O=C(NCc1ccc(F)cc1)C1CCCN(c2ncnc3onc(-c4ccc(F)cc4)c23)C1 (stereo unspecified)	0	0	0	0	0	-
N#CC1=C(c2ccccc2)/C(=C/c2ccccc2)OC1=O	?	?	0	22µM	13µM	-
Cc1cc(C)cc(NC(=O)C(=O)NCC(c2ccc3c(c2)OCO3)N2CCN(C)CC2)c1 (stereo unspecified)	0	0	0	0	0	-
OC1(c2ccccc2Cl)NN=C2CCCCCN21 (stereo unspecified)	5.6µM	0	0	0	79µM	0
CCOc1ccc(S(=O)(=O)NCCSCc2ccco2)cc1	0	0	0	?	0	-
Cc1ccc(-c2nnc(Nc3ccc(O)cc3)c3ccccc23)cc1S(=O)(=O)NC(C)(C)CO	0	0	0	0	0	-
Cc1ccc(S(=O)(=O)c2nc(S(C)(=O)=O)sc2NCc2ccccc2)cc1	0	0	0	0	0	-
CCOc1ccccc1C1NC(c2ccc3c(c2)OCO3)=CC(c2ccccc2O)N1 (stereo unspecified)	0	0	-	-	-	-
CC(C)(C)c1csc(NNC(=O)c2ccc(Cl)cc2)n1	0	0	0	0	40µM	-
COCCCNC(=O)CN1C(=O)COc2ccc(S(=O)(=O)N3CCCC3)cc21	0	0	0	0	0	-
CCc1ccccc1NC(=O)Nc1cc(C(=O)NCc2ccc(C)cc2)ccc1N1CCCC1	0	0	0	0	0	-
